Results: PubChem BioAssay

test system: XIP peptide (Xip251-270) binding; assay: small-molecule binders of XIP peptide, primary screen, biochemical, small-molecule microarray, fluorescence 635/667 nm, 0.1 µg/mL protein (AID 1182); settings: fluorescent protein binding, 635 nm, higher = more signal, called active from +8 up or from −8 down

Composite z-score, inactive:
CCCCC#C[C@@H]1C=C[C@H](Oc2cc(OC)c(OC)c(OC)c2)[C@@H](COC(=O)OCC)O1 0.392
C=COC[C@@H]1CN2[C@@H](CC[C@@H](C)[C@@H]2c2ccc(Br)cc2)C(=O)O1 -0.0657
CCN1C(=O)[C@H]2[C@H]3[C@H](O)[C@H](O)CC(=NOCC(C)C)[C@@H]3CC[C@H]2C1=O 0.821
COC(=O)CC=C[C@@H](C)[C@@H](C=NOCC[C@@H]1C=C[C@H](OC(C)=O)[C@@H](COC(C)=O)O1)OC -0.198
Cc1ccc(S(=O)(=O)NC(CCc2ccccc2)CC(=O)C(C)(C)C)cc1 (stereo unspecified) 0.275
CC(CCN1CCc2nc(-c3ccccc3)c(-c3ccccc3)cc2C1)=NOC[C@@H](O)COCc1ccco1 1.58
O=C1[C@H]2[C@H]3[C@H](O)[C@H](O)CC(=NOC[C@@H](O)COCc4ccco4)[C@@H]3CC[C@H]2C(=O)N1C[C@@H]1CCCO1 0.0071
COc1ccc(O[C@H]2C=C[C@@H](c3ccccc3)O[C@@H]2CON=CC[C@@H]2C=C[C@H](OC(C)=O)[C@@H](COC(C)=O)O2)cc1 0.21
CCOC(=O)[C@H](Cc1ccccc1)NC(=O)CCC1CC(OC(=O)NCCc2ccc(F)cc2)CC2(CCCC(COC(=O)NCCc3ccc(Cl)cc3)O2)O1 (stereo partly specified) -0.345
CCN1C(=O)[C@H]2[C@H]3[C@H](O)[C@H](O)CC(=NO[C@@H](C)c4cn([C@H](CO)Cc5ccccc5)nn4)[C@@H]3CC[C@H]2C1=O 1.13
COc1ccc(COC(=O)NN=C2C[C@@H](O)[C@@H](O)[C@@H]3[C@@H]4C(=O)N(C5CCCCC5)C(=O)[C@@H]4CC[C@H]23)cc1 -0.252
O=C1C=C[C@@H](O)[C@@H]2[C@@H]3C(=O)N(C[C@@H]4CCCO4)C(=O)[C@@H]3CC[C@@H]12 0.179
CCOC(=O)[C@H](CC(C)C)NC(=O)CCC1CC(OC(=O)NCc2ccc3c(c2)OCO3)CC2(CCCC(COC(=O)NCc3cccc(C(F)(F)F)c3)O2)O1 (stereo partly specified) 0.319
CCOC(=O)[C@H](Cc1ccccc1)NC(=O)CCC1CC(OC(=O)NCc2cccc3ccccc23)CC2(CCCC(COC(=O)NCc3ccccc3)O2)O1 (stereo partly specified) 0.278
CCOC(=O)NN=C1C[C@@H](O)[C@@H](O)[C@@H]2[C@@H]3C(=O)N(C(C)(C)C)C(=O)[C@@H]3CC[C@H]12 -0.188
CCOC(=O)[C@H](Cc1ccccc1)NC(=O)CCC1CC(OC(=O)NCCc2ccc(F)cc2)CC2(CCCC(COC(=O)NCCOC)O2)O1 (stereo partly specified) 1.99
C#CCCCON=C1C[C@@H](O)[C@@H](O)[C@@H]2[C@@H]3C(=O)N(c4cccc(Oc5ccccc5)c4)C(=O)[C@@H]3CC[C@H]12 0.332
CC(C)=CCCC(C)=CCON=C1C[C@@H](O)[C@@H](O)[C@@H]2[C@@H]3C(=O)N(C4CCCCC4)C(=O)[C@@H]3CC[C@@H]12 -0.318
COC(=O)[C@@H]1CC[C@H](C)[C@@H](c2ccc(C)cc2)N1C(=O)c1ccc(C=NO[C@H](C)c2cn([C@@H]3COC[C@H]3O)nn2)cc1 0.604
COC(=O)[C@H](C)NC(=O)CCC1CC(OC(=O)NCCc2ccc(F)cc2)CC2(CCCC(COC(=O)NCCC(C)C)O2)O1 (stereo partly specified) 0.162
CCCNC(=O)OC[C@H]1O[C@H](c2ccccc2)C=C[C@@H]1Oc1ccc(OC)cc1 -0.174
COCOc1ccc(Br)cc1C(=O)[C@@H]1O[C@H]1c1cccc(OC)c1 -0.0455
COc1ccc(O[C@@H]2[C@H](O)CO[C@H]2C=Cc2ccccc2)cc1 0.266
CC(=O)OC[C@H]1O[C@H](CC=NO[C@H](C)c2cn([C@H](CO)Cc3ccccc3)nn2)C=C[C@@H]1OC(C)=O 0.364
CCOC(=O)[C@H](CC(C)C)NC(=O)CCC1CC(OC(=O)NCc2cccc3ccccc23)CC2(CCCC(COC(=O)NCCOc3ccccc3)O2)O1 (stereo partly specified) 0.761
C#CCCCON=C1C[C@@H](O)[C@@H](O)[C@@H]2[C@@H]3C(=O)N(c4ccc(F)cc4F)C(=O)[C@@H]3CC[C@H]12 1.55
CCO[C@H](c1cc(OC)cc([N+](=O)[O-])c1OC)[C@H](C)C=CCC(=O)OC -0.128
C[C@@H]1CC[C@H]2C(=O)O[C@@H](COc3ccc(C(C)(C)C)cc3)CN2[C@@H]1c1ccc(Br)cc1 0.286
C=CC[C@@H]1C=C[C@H](ON=C2[C@H]3CCn4c(=O)n(-c5ccccc5)c(=O)n4[C@H]3[C@H](O)[C@@H]3O[C@H]23)[C@@H](CO)O1 0.372
COC(=O)CC=C[C@@H](C)[C@@H]1C=C[C@H](O)[C@@H](CO)O1 0.0118
C#CCCCON=C1C[C@@H](O)[C@@H](O)[C@@H]2[C@@H]3C(=O)N(CC)C(=O)[C@@H]3CC[C@@H]12 0.901
COc1cccc([C@H]2Oc3ccc(OC)cc3C(=NO[C@@H]3O[C@H](COC(C)=O)[C@@H](OC(C)=O)[C@H](OC(C)=O)[C@H]3OC(C)=O)[C@@H]2O)c1 -0.481
COc1ccc(O[C@H]2C=C[C@@H](c3ccccc3)O[C@@H]2CON=C(C)CCN2CCc3nc(-c4ccccc4)c(-c4ccccc4)cc3C2)cc1 0.276
C[C@@H]1NC(=O)[C@@H](C)COC(=O)[C@H](C)NC(=O)[C@@H](C)COC1=O -0.287
Cn1c(=O)n2n(c1=O)[C@H]1[C@H](O)[C@@H]3O[C@@H]3C(=NOCc3ccccc3)[C@H]1CC2 0.899
C[C@@H](ON=C1[C@H]2CCn3c(=O)n(-c4ccccc4)c(=O)n3[C@H]2[C@H](O)[C@@H]2O[C@H]12)c1cn([C@@H]2COC[C@H]2O)nn1 -0.24
